Growth data for nine compounds are collected here from PubChem BioAssay (NCI).

Test in all cases: NCI-60 one-dose screen, 48 h (100 = growth as untreated, 0 = no growth, -100 = all killed)
What all share (settings): 10 µM unless noted

Experiment [1] deals with RPMI-8226 leukemia.
For experiment [2], the system named is OVCAR-8 ovarian.
Experiment [3] relates to OVCAR-5 ovarian.
Experiment [4] relates to OVCAR-4 ovarian.
Experiment [5] deals with SK-OV-3 ovarian.
The subject of experiment [6] is IGROV1 ovarian.
Experiment [7] deals with OVCAR-3 ovarian.
For experiment [8], the system named is HS 578T breast.
For experiment [9], the system named is NCI/ADR-RES ovarian.
Experiment [10] deals with T-47D breast.
The test system of experiment [11] is BT-549 breast.
For experiment [12], the system named is MDA-MB-435 melanoma.
For experiment [13], the system named is SW-620 colon.
Experiment [14] has as its system MCF7 breast.
Experiment [15] concerns HCT-116 colon.
The subject of experiment [16] is HCC-2998 colon.
For experiment [17], the system named is KM12 colon.

About 83,000 compounds went through this panel and 20% of them were active in at least one assay; those are over-represented in the sample as a whole.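 Values shown are percent growth following 48 h exposure of cells in 96-well plates to a single concentration of compound; below 10 was considered active.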 A number with no mark means an inactive call. Activity calls are given as the source filed them.

Take `CCCn1cc(/C=N\N=C2\C(=O)Nc3ccc(C)cc32)c2ccccc21`: the growth in experiment [1] was -24.9% (active); in experiment [2], 47.5%; in experiment [3], 84.6%; in [4], 41.8%; in experiment [5] it was 88.4%; in [6], 39.4%. For the same compound, the growth was 2.1% (active) in experiment [7]; 74% in [8]; 76.3% in [9]; 39.6% in [10]; 63.5% in [11]; -26.6% (active) in [12]. Further, the growth was 36.7% in experiment [13]; 8.92% (active) in experiment [14]; 39.9% in experiment [15]; 47% in [16]; 59.9% in [17].
As to `COc1cc(/C=C/CO)cc(OC)c1O[C@@H]1O[C@H](CO)[C@@H](O)[C@H](O)[C@H]1O`, the growth in [1] was 99.3%; in [2] it was 98.8%; in experiment [3], 92.4%; in experiment [4], 100%; in experiment [5], 100%; in experiment [6] it was 104%. Moreover, the growth was 108% in experiment [7]; 96.4% in experiment [8]; 106% in [9]; 93.1% in experiment [10]; 104% in [11]; 102% in experiment [12]. For the same compound, the growth is 94% in experiment [13]; 93.2% in experiment [14]; 95.8% in [15]; 102% in experiment [16]; 105% in [17].
Consider `C=CCn1c(CN2CCN(c3cc4c(cc3F)c(=O)c(C(=O)O)cn4C3CC3)CC2)n[nH]c1=S`, for which the growth was 109% in experiment [1]; 100% in experiment [2]; 94% in experiment [3]; 105% in [4]; 108% in experiment [5]; 96.2% in experiment [6]. The growth in experiment [7] is 102%; in experiment [8], 95%; in [9] it was 99.2%; in experiment [10] it was 103%; in [11], 105%; in [12] it was 102%. Besides, the growth in experiment [13] was 105%; in experiment [14], 95.7%; in experiment [15], 105%; in [16], 107%; in [17], 99.4%.
On to `O=C1C(=O)c2c(nc3ccc(C(F)(F)F)cn23)-c2ccccc21`, for which the growth in [1] is -26.6% (active); in experiment [2], -96% (active); in experiment [3] it was -78% (active); in experiment [4] it was -95.9% (active); in experiment [5], -99.6% (active); in experiment [6], -58.9% (active). For the same compound, the growth was -63% (active) in [7]; -15.3% (active) in experiment [8]; -14.1% (active) in experiment [9]; -50.6% (active) in experiment [10]; -85.2% (active) in experiment [11]; -84.4% (active) in [12]. Moreover, the growth in experiment [13] is -60.4% (active); in experiment [14], -55.5% (active); in experiment [15] it was -74.9% (active); in experiment [16], -90.4% (active); in [17], -61.7% (active).
As to `Cc1cc(C)cc(Nc2nccc(-c3c(-c4ccc(F)cc4)ncn3C3CCNCC3)n2)c1`, the growth in [1] is -3.31% (active); in [2] it was -24.8% (active); in experiment [3], 35.2%; in experiment [4] it was 30.3%; in experiment [5], 9.09% (active); in [6] it was -40.1% (active). In addition, the growth is 5.97% (active) in experiment [7]; 24.3% in experiment [8]; 15.3% in experiment [9]; 15.2% in experiment [10]; 17.7% in experiment [11]; -78.8% (active) in [12]. Besides, the growth in experiment [13] was -28% (active); in experiment [14] it was -8.14% (active); in experiment [15], -98.8% (active); in experiment [16], -60.2% (active); in experiment [17], 11.8%.
Regarding `c1ccc2c3c([nH]c2c1)C(c1ccc(C2NCCc4c2[nH]c2ccccc42)cc1)NCC3` (stereo not drawn), the growth in experiment [1] is -40.3% (active); in experiment [2], -41.4% (active); in [3], 77%; in experiment [4] it was 23.5%; in [5], 49.1%; in experiment [6], 25.8%. The growth in [7] was -65.3% (active); in [8], -16.8% (active); in [9], 63.1%; in [10] it was -59% (active); in experiment [11], 86.9%; in experiment [12] it was -91.6% (active). In addition, the growth in [13] was -80% (active); in experiment [14], -81.2% (active); in experiment [15], -91.7% (active); in experiment [16] it was -64.8% (active); in experiment [17], -62% (active).
As for `O=C(/C(=C/c1ccc([N+](=O)[O-])cc1)SCc1ccc(Cl)cc1)c1ccc(F)cc1`, the growth was -25.6% (active) in experiment [1]; 57.8% in [2]; 95.4% in [3]; 60.9% in experiment [4]; 63.9% in experiment [5]; 58.4% in experiment [6]. Moreover, the growth was 54% in experiment [7]; 27.9% in experiment [8]; 51% in experiment [9]; 36.4% in experiment [10]; 78.2% in [11]; 49.2% in [12]. Also, the growth in experiment [13] was -9.4% (active); in experiment [14] it was -11.9% (active); in experiment [15], -54.9% (active); in [16] it was 84.5%; in experiment [17] it was 23.3%.
Take `Cc1cc(NC(=O)CNc2nc(Oc3ccc(F)cc3)nc(-c3ccc(F)cc3)n2)ccc1Cl`: the growth in experiment [1] is 96.6%; in experiment [2], 102%; in experiment [3] it was 103%; in experiment [4], 105%; in experiment [5], 93.7%; in [6], 106%. Also, the growth in experiment [7] is 116%; in experiment [8], 85.8%; in experiment [9] it was 101%; in [10] it was 91.3%; in experiment [11], 100%; in experiment [12], 105%. For the same compound, the growth in experiment [13] is 101%; in experiment [14], 94.8%; in experiment [15] it was 82.1%; in experiment [16], 102%; in experiment [17] it was 103%.
On to `Nc1c(C(=O)Nc2ccccn2)sc2nc3c(cc12)CCCC3`, for which the growth is 55.9% in experiment [1]; 65% in experiment [2]; 77.6% in [3]; 74.9% in experiment [4]; 42.4% in [5]; 55.2% in experiment [6]. Further, the growth was 23.9% in experiment [7]; 39.7% in [8]; 28.2% in experiment [9]; 43% in experiment [10]; 44% in experiment [11]; -24.6% (active) in experiment [12]. Further, the growth in [13] is 40.2%; in [14], 24.2%; in [15] it was 13.6%; in [16], 57.1%; in experiment [17] it was 30.8%.
